Assay results taken from PubChem BioAssay (EPA / NIEHS).
“And” between values parts separate entries of the source, which are not always exact repeats. Equal entries are not always repeated. Results filed as inconclusive are left out. Some structures have more than one record in an assay (separate samples or runs), and their calls can disagree. The source made the active and inactive calls. How the source made its calls, unless noted: active means hit-call score of the fitted dose curve at least 0.9, where 1 is the maximum; inactive means score below 0.9.

How the values were obtained:
[1] = read-out: Interleukin-8 (IL8), CXCL8 (gene 3576); experiment: BSK_3C_IL8: BioMAP Diversity Plus: 3C Assay for Interleukin-8 (IL8) Biomarker Activity (AID 2283020); settings: primary human endothelial cells (HUVEC); actives raise or lower the signal
In short: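 HUVEC, 3C stimulation; 24 h compound exposure; IL-8 read by ELISA; gain or loss of signal fitted relative to DMSO control.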

[2] = read-out: Monokine induced gamma interferon (MIG), CXCL9 (gene 4283); experiment: BSK_3C_MIG: BioMAP Diversity Plus: 3C Assay for Monokine induced gamma interferon (MIG) Biomarker Activity (AID 2283021); settings: primary human endothelial cells (HUVEC); actives raise or lower the signal
In short: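 HUVEC, 3C system; 24 h chemical exposure; MIG by ELISA; bidirectional fit vs DMSO baseline.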

[3] = biological target: human Vitamin D Receptor (VDR), VDR (gene 7421) (UniProt P11473); experiment: ATG_VDR_TRANS: Attagene TRANS-FACTORIAL HepG2 Assay for human Vitamin D Receptor (VDR) (AID 2283022; active means hit-call score of the fitted dose curve at least 0.9, where 1 is the maximum)
In short: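 Multiplexed TRANS reporter in HepG2; 24 h treatment; reporter mRNA by RT-PCR plus capillary electrophoresis; upregulation scored relative to DMSO.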

[4] = BSK_3C_SRB: Viability Assessment in the BioMAP Diversity Plus: 3C Assay (AID 2283023); settings: primary human endothelial cells (HUVEC);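 further: fitted both ways against DMSO so a hit may be signal rise or drop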
In short: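 Overt cytotoxicity is gauged in parallel confluent HUVEC cultures by SRB total-protein staining at the time of biomarker measurement, 24 h after dosing. Gain or loss of signal is fitted versus DMSO.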

[5] = read-out: Matrix Metallopeptidase 1 (MMP1), MMP1 (gene 4312); experiment: BSK_BE3C_MMP1: BioMAP Diversity Plus: BE3C Assay for Matrix Metallopeptidase 1 (MMP1) Biomarker Activity (AID 2283024); settings: primary human bronchial epithelial cells; actives raise or lower the signal
In short: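 ELISA read-out of MMP1 in human lung bronchial epithelial primary cultures, 24 h post-dose; bidirectional curve fit vs DMSO baseline, gain or loss of signal scored.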

[6] = BSK_3C_Vis: BioMAP Diversity Plus: 3C Assay for Morphology Visualization (AID 2283025); settings: primary human endothelial cells (HUVEC);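 further: fitted both ways so gain or loss versus DMSO counts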
In short: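 HUVEC, 3C system; light microscopy of morphology at 24 h post-dose. Bidirectional fit vs DMSO baseline. Secondary readout, background-control function.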

[7] = read-out: Pselectin, SELP (gene 6403); experiment: BSK_4H_Pselectin: BioMAP Diversity Plus: 4H Assay for Pselectin Biomarker Activity (AID 2283026); settings: primary human endothelial cells (HUVEC); actives raise or lower the signal
In short: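 HUVEC, 24 h chemical exposure; P-selectin read by ELISA. Bidirectional curve fit vs DMSO baseline; gain or loss of signal scored.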

[8] = BSK_4H_SRB: Viability Assessment in the BioMAP Diversity Plus: 4H Assay (AID 2283027); settings: primary human endothelial cells (HUVEC);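 further: cells exposed to compound for 24 h before staining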;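 on AC50: curves fitted both ways versus DMSO so AC50 may be loss or gain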
In short: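 Cytotoxicity readout: sulforhodamine B (0.1%) staining of total protein after 10% TCA fixation, measured at 560 nm in human umbilical vein endothelium at 24 h. DMSO set the baseline; fitting was bidirectional.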

[9] = BSK_BE3C_SRB: Viability Assessment in the BioMAP Diversity Plus: BE3C Assay (AID 2283028); settings: primary human bronchial epithelial cells;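 further: measured 24 h after chemical dosing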
In short: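 SRB total-protein staining (0.1%, after TCA fixation) of chemically dosed human bronchial epithelial primary cells at 24 h; DMSO serves as the negative control for bidirectional curve fitting.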

[10] = read-out: Thrombomodulin, THBD (gene 7056); experiment: BSK_3C_Thrombomodulin: BioMAP Diversity Plus: 3C Assay for Thrombomodulin Biomarker Activity (AID 2283029); settings: primary human endothelial cells (HUVEC); actives raise or lower the signal
In short: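 HUVEC, 3C conditions; compound 24 h; thrombomodulin by ELISA; bidirectional curve fit vs DMSO baseline; parallel SRB total-protein staining for cytotoxicity.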

[11] = read-out: Urokinase-type plasminogen activator receptor (uPAR), PLAUR (gene 5329); experiment: BSK_4H_uPAR: BioMAP Diversity Plus: 4H Assay for Urokinase-type plasminogen activator receptor (uPAR) Biomarker Activity (AID 2283030); settings: primary human endothelial cells (HUVEC); actives raise or lower the signal
In short: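 Endpoint derived via bidirectional curve fitting against DMSO baseline; readout was ELISA detection of uPAR on umbilical vein endothelial cells at 24 h post-treatment, with SRB-stained parallel cultures assessing cytotoxicity.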

[12] = read-out: Vascular endothelial growth factor receptor 2 (Homo sapiens) (UniProt P35968); experiment: BSK_4H_VEGFRII: BioMAP Diversity Plus: 4H Assay for Vascular endothelial growth factor receptor 2 (VEGFR2) Biomarker Activity (AID 2283031); settings: primary human endothelial cells (HUVEC); actives raise or lower the signal
In short: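 In this multiplexed HUVEC system, biomarker ELISA was performed after 24 h chemical exposure. Parallel SRB staining (TCA fixation, 560 nm) tracked cytotoxicity; DMSO served as baseline.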

[13] = read-out: Human Leukocyte Antigen - DR isotype (HLADR), HLA-DRA (gene 3122); experiment: BSK_BE3C_HLADR: BioMAP Diversity Plus: BE3C Assay for Human Leukocyte Antigen - DR isotype (HLADR) Biomarker Activity (AID 2283032); settings: primary human bronchial epithelial cells; actives raise or lower the signal
In short: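 Primary human bronchial epithelial cells (BE3C); 24 h chemical exposure; HLA-DR by ELISA; bidirectional curve fit vs DMSO baseline.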

[14] = read-out: Vascular cell adhesion molecule 1 (VCAM1), VCAM1 (gene 7412); experiment: BSK_4H_VCAM1: BioMAP Diversity Plus: 4H Assay for Vascular cell adhesion molecule 1 (VCAM1) Biomarker Activity (AID 2283033); settings: primary human endothelial cells (HUVEC); actives raise or lower the signal
In short: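 HUVEC, 24 h post-dose; VCAM-1 by ELISA. Bidirectional curve fit vs DMSO baseline. Parallel SRB total-protein stain (0.1% SRB after 10% TCA fixation, 560 nm) for cytotoxicity.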

[15] = read-out: Interferon-gamma inducible Protein 10 (IP10), CXCL10 (gene 3627); experiment: BSK_BE3C_IP10: BioMAP Diversity Plus: BE3C Assay for Interferon-gamma inducible Protein 10 (IP10) Biomarker Activity (AID 2283034); settings: primary human bronchial epithelial cells; actives raise or lower the signal
In short: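 ELISA readout of IP-10 in BE3C system: primary human bronchial epithelial cells, 24 h post-dosing; bidirectional curve fit vs DMSO baseline.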

[16] = read-out: Monokine induced gamma interferon (MIG), CXCL9 (gene 4283); experiment: BSK_BE3C_MIG: BioMAP Diversity Plus: BE3C Assay for Monokine induced gamma interferon (MIG) Biomarker Activity (AID 2283035); settings: primary human bronchial epithelial cells; actives raise or lower the signal
In short: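 hu bronchial epithelial 1° cells, 24 h cpd; MIG by ELISA; bidirectional fit, DMSO = baseline.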

[17] = read-out: Transforming growth factor beta 1 (TGFb1), TGFB1 (gene 7040); experiment: BSK_BE3C_TGFb1: BioMAP Diversity Plus: BE3C Assay for Transforming growth factor beta 1 (TGFb1) Biomarker Activity (AID 2283036;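 further: TGF-b1 protein level measured by ELISA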); settings: primary human bronchial epithelial cells; actives raise or lower the signal
In short: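 Read-out: ELISA for TGF-b1 in primary human bronchial epithelial cultures, 24 h post-dose. Bidirectional curve fitting vs DMSO control; gain or loss of signal both scored.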

[18] = read-out: Plasminogen activator inhibitor-1 (PAI1), SERPINE1 (gene 5054); experiment: BSK_BE3C_PAI1: BioMAP Diversity Plus: BE3C Assay for Plasminogen activator inhibitor-1 (PAI1) Biomarker Activity (AID 2283037); settings: primary human bronchial epithelial cells; actives raise or lower the signal
In short: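 ELISA read-out of PAI-1 from human bronchial epithelial primary cells, 24 h post-dosing; bidirectional curve fit vs DMSO baseline, gain or loss of signal scored.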

[19] = read-out: urokinase plasminogen activator (uPA), PLAU (gene 5328); experiment: BSK_BE3C_uPA: BioMAP Diversity Plus: BE3C Assay for urokinase plasminogen activator (uPA) Biomarker Activity (AID 2283038); settings: primary human bronchial epithelial cells; actives raise or lower the signal;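 further: uPA protein level quantified by ELISA in cell cultures; uPA read one day after compound addition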
In short: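 Using confluent primary human lung bronchial epithelial cultures, we dosed chemicals, waited 24 h, then ran a uPA ELISA, fitting bidirectionally against DMSO.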

[20] = read-out: Urokinase-type plasminogen activator receptor (uPAR), PLAUR (gene 5329); experiment: BSK_BE3C_uPAR: BioMAP Diversity Plus: BE3C Assay for Urokinase-type plasminogen activator receptor (uPAR) Biomarker Activity (AID 2283039); settings: primary human bronchial epithelial cells; actives raise or lower the signal
In short: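 ELISA readout of uPAR on human lung primary bronchial epithelial cells, 24 h post-dosing. Bidirectional curve fit relative to DMSO vehicle baseline; gain or loss of signal both scored.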

Measured: AC50

Sequence of human Vitamin D Receptor (VDR), VDR (gene 7421) (P11473 whole entry, looked up): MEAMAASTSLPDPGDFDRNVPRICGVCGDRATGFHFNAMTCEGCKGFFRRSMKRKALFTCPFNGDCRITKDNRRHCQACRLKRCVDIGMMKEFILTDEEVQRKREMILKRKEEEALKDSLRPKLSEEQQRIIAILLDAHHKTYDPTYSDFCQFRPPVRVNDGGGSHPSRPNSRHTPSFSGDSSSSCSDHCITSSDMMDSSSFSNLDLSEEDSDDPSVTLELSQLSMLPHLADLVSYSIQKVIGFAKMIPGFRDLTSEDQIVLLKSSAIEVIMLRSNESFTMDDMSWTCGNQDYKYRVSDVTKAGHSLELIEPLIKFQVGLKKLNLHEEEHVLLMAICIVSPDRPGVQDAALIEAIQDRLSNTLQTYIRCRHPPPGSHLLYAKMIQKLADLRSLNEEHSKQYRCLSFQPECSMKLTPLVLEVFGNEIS

Cc1ccc(O)c(-n2nc3ccccc3n2)c1
inactive: all assays above

CC1=CC2C3C=CC(C3)C2C1C (stereo not given)
not listed: [7]
inactive: all other assays above

OCC(F)(F)C(F)(F)C(F)(F)C(F)(F)C(F)(F)C(F)(F)C(F)(F)C(F)(F)CO
inactive: [1] | [2] | [3] | [4] | [5] | [7] | [8] | [9] | [10] | [11] | [12] | [19]
active: [4] 24.6 µM | [5] 8.5 µM | [7] 9.58 µM | [8] 36.5 µM | [13] 30 µM and 31.7 µM | [14] 30 µM and 24.8 µM | [15] 38 µM and 30.8 µM | [16] 43 µM and 46.6 µM | [18] 37.4 µM and 30 µM | [20] 43.7 µM and 40.9 µM

O=C(O)C(F)(F)C(F)(F)C(F)(F)C(=O)O
not listed: [6] | [16] | [17]
inactive: all other assays above

FC(F)(F)C(F)(F)C(F)(F)CC1CO1 (stereo not given)
inactive: [1] | [2] | [3] | [4] | [5] | [8] | [9] | [10] | [11] | [12] | [13] | [14] | [15] | [18] | [19] | [20]
active: [5] 26.3 µM

CNS(=O)(=O)C(F)(F)C(F)(F)C(F)(F)C(F)(F)C(F)(F)C(F)(F)C(F)(F)C(F)(F)F
inactive: [1] | [2] | [3] | [4] | [5] | [8] | [9] | [10] | [11] | [12] | [13] | [14] | [15] | [19] | [20]
active: [8] 29.8 µM | [15] 13.3 µM | [18] 2.67 µM and 1.97 µM

NCC(F)(F)C(F)(F)C(F)(F)C(F)(F)C(F)(F)C(F)(F)C(F)(F)C(F)(F)F
not listed: [6] | [16] | [17]
inactive: all other assays above

O=S(=O)(OCC(F)(F)F)C(F)(F)C(F)(F)C(F)(F)C(F)(F)F
not listed: [6] | [7] | [16] | [17]
inactive: all other assays above

O=C(O)C(F)(F)OC(F)(F)C(F)(F)OC(F)(F)C(F)(F)OC(F)(F)F
active: [5] 2.78 µM and 3.97 µM and 11.8 µM | [13] 9.98 µM | [15] 7.49 µM
inactive: [1] | [2] | [3] | [4] | [8] | [9] | [10] | [11] | [12] | [13] | [14] | [15] | [16] | [18] | [19] | [20]

NCC(F)(F)C(F)(F)C(F)(F)C(F)(F)C(F)(F)C(F)(F)F
not listed: [6] | [7] | [16] | [17]
inactive: all other assays above

OCC(O)CC(F)(F)C(F)(F)C(F)(F)C(F)(F)F (stereo not given)
not listed: [6] | [7] | [16] | [17]
inactive: all other assays above

C[Si](Cl)(Cl)CCC(F)(F)C(F)(F)C(F)(F)C(F)(F)C(F)(F)C(F)(F)F
inactive: [1] | [2] | [3] | [4] | [5] | [8] | [9] | [10] | [11] | [12] | [13] | [14] | [15] | [16] | [18] | [19] | [20]
active: [11] 24.8 nM
